From PubChem
HTT cytoprotect – cytoprotection in Huntington HTT-Q103 PC12 cell model; Potency, µM (series often up to 56.4 µM), without a hit: cytoprotection (ATP increase), actives largely listed as activators; 230,000 tested, 0.14% active; PC12 HTT-Q103 induced, cytoprotection, ATP luminescence, 40 h; further: % of control where 0% means no effect; nearly all actives have a fitted effect of over 45% in size
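Huntington model: PC12 line, ecdysone-inducible HTTQ103 exon1–GFP, tebufenozide 100 nM. Test articles in a dose series. Endpoint luminescence from cellular ATP.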
Tau fluor cs – counter-screen for tau fibril formation inhibitors. tau K18 P301L Alexa594 fluorescence, heparin fibrillization. Potency, µM (series often up to 57.7 µM), for inactives: at the highest dose activity change, negative = decrease. 280,000 tested, 0.93% active; further: on the % scale 0 is the no-effect control and ±100 the full control effect; nearly all actives have a fitted effect of over 55% in size
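Human K18 P301L tau (15 uM unlabeled plus 0.24 uM Alexa 594-labeled, final) in 100 mM sodium acetate pH 7 was mixed with compound and 20 uM heparin and incubated 6 hr at 37 C.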
Tau FP inhib – tau fibrillization inhibition (FP). Potency, µM (top dose mostly 57.7 µM), for the others: at the top dose activity, negative = inhibition, most hits filed as inhibitors. 280,000 tested, 0.39% active. K18 P301L tau heparin fibrillization, Alexa594 FP, 6 h; further: on the % scale 0 is the no-effect control and ±100 the full control effect; nearly all actives have a fitted effect of over 55% in size
Target sequence (P10636 561-689 P618L limits assumed): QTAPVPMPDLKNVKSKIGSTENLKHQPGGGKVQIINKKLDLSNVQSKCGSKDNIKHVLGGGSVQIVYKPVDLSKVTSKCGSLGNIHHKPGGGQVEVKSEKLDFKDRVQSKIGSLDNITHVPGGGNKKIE
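FP of Alexa 594-tau after heparin (20 uM) induction. Substrate: human K18 P301L, 15 uM unlabeled, 0.24 uM labeled. Buffer 100 mM sodium acetate pH 7. 6 hr, 37 C.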
Tau fibril ThT – inhibitors of human tau fibril formation, thioflavin T binding. Potency, µM (top dose mostly 57.4 µM), inactives show top-dose activity, negative = inhibition, usual class: inhibitors. P10636. recombinant tau K18 P301L (four-repeat tau fragment), heparin-induced fibrillization, ThT fluorescence. AID 1460. 270,000 tested, 2.1% active; further: on the % scale 0 is the no-effect control and ±100 the full control effect; nearly all actives have a fitted effect of over 55% in size
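Heparin-induced (20 uM) aggregation of recombinant human K18 P301L tau, 15 uM unlabeled with 0.24 uM labeled, pH 7 acetate buffer, 6 hr at 37 C with compound. Fibrils quantified by 30 uM ThT fluorescence after 1 hr ambient incubation.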
HTT aggregate – inhibitors of mutant huntingtin aggregate formation in PC12 cells. PC12 HttQ103-GFP aggregates, Acumen cytometry, 40 h. 220,000 tested, 1.1% active. Potency, µM (top dose mostly 46.1 µM), for inactives: top-dose activity change, negative = inhibition, hits mostly inhibitors; further: on the % scale 0 is the no-effect control and ±100 the full control effect; nearly all actives have a fitted effect of over 60% in size
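PC12/HTTQ103-GFP, ecdysone-inducible; teb 100 nM; cpd qHTS titration; GFP aggregates read on laser cytometer, Ex 488/Em 500-530 nm.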
* hit, by the source's call; ? = inconclusive; nt = not tested or not shown; [ ] = dose if it differs, or a comment. Only some compounds are listed: those with a hit (about 3.7% of all), similar ones and a draw of the others. The call rests on the fitted dose curve; in most records, active means well fitted curve in the direction sought with a large enough effect; inconclusive means small, poorly fitted or top-dose-only effect, or another doubt; inactive means no such curve, though single readings can be large; an effect the other way counts as inactive or inconclusive. Potency means the concentration at half of the fitted maximal effect.

SMILES	HTT cytoprotect	Tau fluor cs	Tau FP inhib	Tau fibril ThT	HTT aggregate
O=c1oc(Cl)c(Cl)c2ccccc12	-24.0%	-18.7%	?	11.2µM*	nt
CNc1cc(Cl)c2nonc2c1[N+](=O)[O-]	-147.1%	?	-8.7%	11.2µM*	6.31µM*
CN1CCN(c2ccc(S(C)(=O)=O)cc2[N+](=O)[O-])CC1	24.3%[10 µM]	0.2%	4.8%	-3.2%	-13.6%
COC(=O)C1CN(C#N)N(c2ccc(Cl)cc2)C12c1ccccc1-c1ccccc12 (stereo unspecified)	-96.8%[10 µM]	-27.2%	?	10µM*	?
N#CC1=C(N)Oc2n[nH]c(-c3cccs3)c2C1c1ccsc1 (stereo unspecified)	9.5%[0.074 µM]	-26.4%	?	12.6µM*	-20.3%
Cc1cc(N2CCOCC2)ccc1/C=C1\C(=O)NC(=O)N(c2ccccc2)C1=O	-12.9%[10 µM]	-14.4%	?	?	-30.7%[9.22 µM]
COc1ccc(CCn2c(NN=C3CCCCC3)nc3c2c(=O)[nH]c(=O)n3C)cc1	10.3%[10 µM]	?	?	28.2µM*	-9.0%[9.22 µM]
[CH3][Hg][Cl]	-92.8%	nt	nt	nt	nt
C[C@@]12CC[C@H](O)C[C@@H]1CC[C@H]1[C@H]2C[C@@H](O)[C@]2(C)[C@@H](C3=CC(=O)OC3)CC[C@@]12O	-26.5%	nt	nt	nt	nt
O=C(N/N=C/c1c(O)n(CCC2=CCCCC2)c(=S)[nH]c1=O)c1ccccc1	11.5%[10 µM]	?	?	25.1µM*	?
COc1ccc2nc(NC(=O)c3nc(S(=O)(=O)Cc4cccc(C)c4)ncc3Cl)sc2c1	nt	?	-9.8%	14.1µM*	nt
Cc1cc(OC(=O)c2ccco2)c2c3c(c(=O)oc2c1)CCCC3	-82.1%	-28.8%	-7.8%	?	12.6µM*
Cc1c([C@@H](C)[C@H]2NC[C@H](C)C[C@@H]2O)ccc2c1C[C@@H]1[C@H]2CC=C2C[C@@H](O)CC[C@@]21C	12.6%[10 µM]	nt	nt	nt	nt
O=C(O)C(C(=O)O)P(=S)(S)c1ccccc1 (stereo unspecified)	16.2%[10 µM]	nt	nt	nt	nt
Cc1nn(Cc2ccccc2)c2c1C(c1ccco1)C(C#N)=C(N)O2 (stereo unspecified)	-1.7%	-20.4%	?	?	-14.5%
O=C1CC(N2CC=C(c3ccccc3)CC2)C(=O)N1c1ccc(F)cc1 (stereo unspecified)	-9.0%	-16.2%	-14.2%	?	-2.5%
CCC(C(=O)O)C1CCC(C)C(C(C)C(O)C(C)C(=O)C(CC)C2OC3(C=CC(O)[C@@]4(CC[C@](C)(C5CC[C@@](O)(CC)C(C)O5)O4)O3)C(C)CC2C)O1 (stereo partly specified)	-307.8%	-1.4%	-9.0%	-5.7%	1.41µM*
CN1CCN(c2ccc([N+](=O)[O-])c3no[n+]([O-])c23)CC1	-77.7%[10 µM]	?	?	12.6µM*	?
O=C(N/N=C/c1c(O)n(CCC2=CCCCC2)c(=O)[nH]c1=O)c1ccccc1	28.6%[10 µM]	-23.0%	-5.3%	?	-14.1%
O=C1NC(=O)N(Cc2ccccc2)C(=O)/C1=C\C=C\c1ccco1	-53.2%	-21.5%	?	14.1µM*	?
CC1(C)CC(=O)C(C2(O)C(=O)NC(=O)NC2=O)=C(O)C1	-3.7%	-18.0%	?	6.31µM*	-6.2%
CC(C)CCn1c(N)c(C(=O)NCc2cccs2)c2nc3ccccc3nc21	-39.4%	?	?	-15.9%	-32.4%
[Hg+][c]1ccccc1	-98.9%	nt	nt	nt	3.16µM*
C/C(=C\c1ccc(N(C)C)cc1)[N+](=O)[O-]	-55.5%	14.1µM*[quencher]	-5.6%	12.6µM*	-26.5%
CN1C(=O)/C(=C/C=C/c2ccco2)C(=O)NC1=S	7.6%[10 µM]	?	?	nt	6.6%[9.22 µM]
c1ccc2c(c1)OCC(C1=NCCN1)O2 (stereo unspecified)	15.8µM*	-8.5%	6.5%	?	17.3%
C[C@@]12CC[C@H](O[C@@H]3O[C@H](CO)[C@@H](O)[C@H](O)[C@@H]3O)C[C@@H]1CC[C@H]1[C@H]2CC[C@@]2(C)[C@@H](C3=CCOC3=O)CC[C@]12O	9.4%[10 µM]	nt	nt	nt	nt
COc1cc2c(cc1O)CC1c3c(cc(O)c(OC)c3-2)CCN1C (stereo unspecified)	-12.4%[1.9 µM]	?	4.8%	?	-4.8%[9.22 µM]
COc1cc2c(cc1OC)[C@]13CCN4CC5=CCO[C@@H]6CC(=O)N2[C@@H]1[C@H]6[C@@H]5C[C@H]43	6.2%	nt	nt	nt	nt
